Measurements published in PubChem BioAssay (NCATS).
Inconclusive results are not listed. Calls of active or inactive are those of the source. Calls come from the whole dose curve; as a rule, active = well fitted cell-killing curve with a large enough effect; inconclusive = small, poorly fitted or top-dose-only effect, or effect the other way; inactive = no such curve, though single readings can be large or run the other way.
Potency is the fitted concentration of half-maximal effect.

Experiment: Quantitative High-Throughput drug screen in 47 multiple myeloma cell lines against the NCATS MIPE library collection: OCIMY5_PLB cell viability assay (AID 1918988); note: nearly all actives have a fitted effect of over 65% in size
Details: OCI-MY5 myeloma viability, ATP luminescence, 48 h; series mostly up to 45.8 µM
In short: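 Cells were exposed to library compounds for 48 hours, after which ATP was measured by CellTiter-Glo. Signal was taken as median relative luminescence units.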
With CC(C)(O)c1cc2nc(-c3cnc(N)nc3)nc(N3CCOCC3)c2s1 the Potency was 0.105 µM (active).
For CN[C@H]1CCc2cc(OC)c(OC)c(OC)c2-c2ccc(OC)c(=O)cc21, the Potency was 0.0013 µM (active).
For O=C(C=Cc1c(C(=O)O)[nH]c2cc(Cl)cc(Cl)c12)Nc1ccccc1, the Potency was “inactive”.
For CN1CC[C@@H](c2c(O)cc(O)c3c(=O)cc(-c4ccccc4Cl)oc23)[C@@H](O)C1, the Potency was 0.0662 µM (active).
With Cc1[nH]c2ccccc2c1CCNCc1ccc(C=CC(=O)NO)cc1 the Potency was 0.0418 µM (active).
For Cc1cc(Nc2cc(N3CCN(C)CC3)nc(C=Cc3ccccc3)n2)n[nH]1, the Potency was 4.81 µM (active).
In the case of Nc1ccn([C@@H]2O[C@H](CO)[C@H](O)C2(F)F)c(=O)n1, the Potency is reported as 5.9 µM (active).
With CN(C)c1nc(Cc2ccc(NC(=O)c3ccc4ccccc4c3)cc2)nc(Cl)c1CC(=O)O the Potency was 1.66 µM (active).
With Cc1ccc(CN2CCNCC2)cc1NC(=O)CNc1ccc(F)c(F)c1 the Potency was 18.7 µM (active).
In the case of CCC1=C[C@@H]2CN(C1)Cc1c([nH]c3ccccc13)[C@@](C(=O)OC)(c1cc3c(cc1OC)N(C)[C@@H]1[C@@](O)(C(=O)OC)[C@H](OC(C)=O)[C@]4(CC)C=CCN5CC[C@]31[C@@H]54)C2, the Potency is reported as 0.0066 µM (active).
For CCCCN1CCC(CNC(=O)c2c3n(c4ccccc24)CCCO3)CC1, the Potency was 3.32 µM (active).
For O=C(CCCCCCC(=O)Nc1ccc([C@H]2O[C@@H](CSc3nc(-c4ccccc4)c(-c4ccccc4)o3)C[C@@H](c3ccc(CO)cc3)O2)cc1)NO, the Potency was 11.8 µM (active).
In the case of CC(=O)Nc1sc2c(c1-c1nc3ccccc3s1)CNC2, the Potency is reported as 16.6 µM (active).
In the case of COc1cc2ncn(-c3cc(OCc4ccccc4C(F)(F)F)c(C(N)=O)s3)c2cc1OC, the Potency is reported as 1.32 µM (active).
For CC(O)C1C(=O)N2C(C(=O)O)=C(SC3CNC(C(=O)N(C)C)C3)C(C)C12 (stereo unspecified), the Potency was “inactive”.
In the case of COc1cc2c(Oc3ccc4[nH]c(C)cc4c3F)ncnc2cc1OCCCN1CCCC1, the Potency is reported as 23.5 µM (active).
With COc1cc(-c2nn(C3CCC(N4CCN(C(C)=O)CC4)CC3)c3ncnc(N)c23)ccc1NC(=O)c1cc2ccccc2n1C (stereo unspecified) the Potency was 1.87 µM (active).
In the case of CCCCCN(CCC12CC3CC(CC(C3)C1)C2)C(=O)NCCCc1ccncc1, the Potency is reported as 14.8 µM (active).
In the case of COc1c(OCCCN2CCOCC2)ccc2c3n(c(=NC(=O)c4cnc(N)nc4)nc12)CCN3, the Potency is reported as 0.102 µM (active).
With Cc1c(Cn2c(C)nc3c(C(=O)O)cc(N4CCOCC4)cc32)cccc1C(F)(F)F the Potency was 8.33 µM (active).
For NCC(=O)Nc1ccc(-n2nc(C(F)(F)F)cc2-c2ccc3c(ccc4ccccc43)c2)cc1, the Potency was 29.6 µM (active).
In the case of Cc1c(NC(=O)OC[C@@H]2COCCN2)cn2ncnc(Nc3ccc4c(cnn4Cc4cccc(F)c4)c3)c12, the Potency is reported as 0.0166 µM (active).
With Cc1cnc(-c2cnc(NCCNc3ccc(C#N)cn3)nc2-c2ccc(Cl)cc2Cl)[nH]1 the Potency was 20.9 µM (active).
With CS(=O)(=O)c1ccc(-c2cnc(N)c(C(=O)Nc3ccccc3)n2)cc1 the Potency was 2.64 µM (active).
In the case of COc1cc(C(=O)NS(=O)(=O)c2ccccc2C)ccc1Cc1cn(C)c2ccc(NC(=O)OC3CCCC3)cc12, the Potency is reported as 18.7 µM (active).
For COC(=O)Nc1ccc(-c2nc(N3CCOCC3)c3cnn(C4CCN(Cc5cccnc5)CC4)c3n2)cc1, the Potency was 20.9 µM (active).
